According to PubChem BioAssay (NCI):
About 83,000 compounds went through this panel and 20% of them were active in at least one assay; those are over-represented in the sample as a whole.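 The endpoint reported here, percent growth, reads 100 for growth as untreated, 0 for no net growth and -100 for all cells dead.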 The source made the active and inactive calls. How the source made its calls: active means growth percent below 10; inactive means the rest.

System: U251 CNS
Test: NCI-60 one-dose screen, 48 h (100 = growth as untreated, 0 = no growth, -100 = all killed)
Settings: 10 µM unless noted

Structure (SMILES) | growth
Clc1ccc(CSC(Cn2ccnc2)c2ccc(Cl)cc2Cl)cc1 (stereo unspecified) | 27.8% (inactive)
C=CC1=C[C@@H]2[C@@H]3O[C@]4(CC[C@H](O4)[C@@H](C)C[C@@H](O)C3=O)C[C@H](O)C3=NCC[C@@]32CC1 | -7% (active)
COC1CC2c3ccccc3C1C(C)=[N+]2C (stereo unspecified) | 99.1% (inactive)
Cc1cc(N(CCCl)CCCl)ccc1C=Nc1ccc(-c2csc(Cc3ccccc3)n2)cc1 | 62.7% (inactive)
N/C(=N/N=C/c1ccncc1)N[N+](=O)[O-] | 97.4% (inactive)
CCN1C(=O)C(=C/C=C/c2ccccc2)C(=O)N(CC)C1=O | 54.9% (inactive)
CC(=O)O[C@H](C[C@H](C(C)C)N(C)C(=O)[C@@H](NC(=O)[C@H]1CCCCN1C)C(C)C)c1cccc(C(=O)N[C@@H](Cc2ccccc2)C[C@H](C)C(=O)O)n1 | 10.9% (inactive)

System: PC-3 prostate
Test: as above
Settings: 10 µM unless noted

Structure (SMILES) | growth
ClCCN(CCCl)Cc1ccc(Nc2ccnc3cc(Cl)ccc23)cc1 | 47.3% (inactive)
N#CCCNc1ccccc1 | 96.9% (inactive)
C[C@]12CCc3sc(NCCc4ccccc4)nc3C1=CC[C@@H]1[C@@H]2CC[C@]2(C)C(=O)CC[C@@H]12 | 38.8% (inactive)
Cc1cnc(/C=C/C(=O)O)cc1-c1cc2c(cc1C)C(C)(C)CCC2(C)C | 74.8% (inactive)
C[C@@H]1CCC2[C@@H](C)[C@H](OC(=O)CCC(=O)NCCNC(=O)Cc3cc(=O)oc4cc(N(C)C)ccc34)O[C@@H]3O[C@]4(C)CC[C@@H]1C23OO4 (stereo partly specified) | 19.1% (inactive)
CCN(CCO)C(Cc1ccccc1)c1ccccc1 (stereo unspecified) | 94.9% (inactive)
CC1=C2[C@@H](CC1)[C@]1(C)O[C@@](C(C)C)(C[C@H]1O)[C@H]2OC(=O)C1CC1c1ccccc1 (stereo partly specified) | 56.9% (inactive)
COC(=O)[C@@H](C)C[C@H](Cc1ccccc1)NC(=O)c1nc([C@@H](C[C@H](C(C)C)N(C)C(=O)[C@@H](NC(=O)[C@H]2C[C@H](O)CCN2C)C(C)C)OC(C)=O)sc1C(C)C | 21.5% (inactive)
COc1cc(C=Nc2cc(Cl)cc(Cl)c2)ccc1N(CCCl)CCCl | 63.1% (inactive)
COC(=O)[C@@H](C)C[C@H](Cc1ccccc1)NC(=O)c1csc([C@@H](C[C@H](C(C)C)N(C)C(=O)[C@@H](NC(=O)[C@H]2CCCN2C)C2CC2)OC(C)=O)n1 | 8.37% (active)
NC(=S)c1cn(C2OC(CO)C(O)C2O)c2ncnc(N)c12 (stereo unspecified) | 6.45% (active)
O=C(N/N=C/c1ccc(N(CCCl)CCCl)cc1)c1cccc2ccccc12 | 61.5% (inactive)
Oc1ccc2c3c1OC1[C@@H](O)CC[C@@]4(O)[C@@H](C2)N(CC2CCC2)CC[C@]314 (stereo partly specified) | 94.1% (inactive)
CCOC(=O)[C@@H](C)C[C@H](Cc1ccccc1)NC(=O)c1csc([C@@H](C[C@H](C(C)C)N(C)C(=O)[C@@H](NC(=O)[C@H]2C[C@H](O)CCN2C)C(C)C)OC(C)=O)n1 | 24.5% (inactive)
COC(=O)C12CC(NC(=O)c3csc([C@@H](C[C@H](C(C)C)N(C)C(=O)[C@@H](NC(=O)[C@H]4CCCCN4C)C(C)C)OC(C)=O)n3)(C1)C2 | 23% (inactive)
COC(=O)[C@@H](C)C[C@H](Cc1ccccc1)NC(=O)c1csc([C@@H](C[C@H](C(C)C)N(C)C(=O)[C@H](C)NC(=O)[C@H]2CCCCN2C)OC(C)=O)n1 | 19.6% (inactive)
O=C(CCCCCNC1=CC(=O)c2ccccc2C1=O)NCCC[Te]c1ccccc1 | -0.995% (active)
CC(=O)O[C@H](C[C@H](C(C)C)N(C)C(=O)[C@@H](NC(=O)[C@H]1CCCCN1C)C(C)(C)C)c1nc(C(=O)N[C@@H](Cc2ccccc2)C[C@H](C)C(=O)O)cs1 | 25.1% (inactive)
COc1ccc(/C=C\c2cc(OC)c(OC)c(OC)c2)cc1OCC(=O)Nc1nc2ccc(F)cc2s1 | 40.4% (inactive)
COc1ccc(C(=O)c2cc(OC)c(OC)c(OC)c2)cc1OC(C)=O | 14.1% (inactive)
C[C@]12C[C@@H](CO)[C@H](O)C[C@@H]1CC[C@@H]1[C@@H]2CC[C@]2(C)[C@@H](O)CC[C@@H]12 | 95.1% (inactive)
N#CC1(C#N)C(c2ccc(N(CCCl)CCCl)cc2)OC23CCCCC2C1(C#N)C(=N)O3 (stereo unspecified) | 74.8% (inactive)
O=[N+]([O-])c1ccc([Se]C2CCCCC2Cl)c([N+](=O)[O-])c1 (stereo unspecified) | 58.9% (inactive)
COc1ccc(-n2c(C)nc3cc(OC)c(OC)cc3c2=O)cc1OC | 101% (inactive)
